According to PubChem BioAssay AID1376 (SRMLSC, 2008):
Values joined by “and” are separate entries in the source; they are usually repeats but may differ in a detail not shown here. Equal values may be shown once. In all, about 220,000 compounds went through this assay and about 530 (0.24%) were called active. No stated cut-off is given here; in the data, active means inhibition above about 13%; inconclusive means no clear call, values can overlap the other calls; inactive means below that. The sample as a whole holds a higher share of actives than the screen did. Entries with a potency or affinity are not part of this list. Some structures have more than one record in an assay (separate samples or runs), and their calls can disagree.

Molecular target: Bifunctional protein GlmU (Mycobacterium tuberculosis (strain ATCC 25618 / H37Rv)) (UniProt P9WMN3)
Assay: inhibition of mycobacterial GlmU enzyme – biochemical, glucosamine-1-phosphate acetyltransferase (AID 1376);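 further: 0% = complete reaction with vehicle and 100% = reaction without substrate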
Settings: M. tuberculosis GlmU acetyltransferase enzyme assay; stronger effect = higher value;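 tested at 30 µM in the primary screen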

Bifunctional protein GlmU (Mycobacterium tuberculosis (strain ATCC 25618 / H37Rv)), sequence (P9WMN3 whole entry, looked up): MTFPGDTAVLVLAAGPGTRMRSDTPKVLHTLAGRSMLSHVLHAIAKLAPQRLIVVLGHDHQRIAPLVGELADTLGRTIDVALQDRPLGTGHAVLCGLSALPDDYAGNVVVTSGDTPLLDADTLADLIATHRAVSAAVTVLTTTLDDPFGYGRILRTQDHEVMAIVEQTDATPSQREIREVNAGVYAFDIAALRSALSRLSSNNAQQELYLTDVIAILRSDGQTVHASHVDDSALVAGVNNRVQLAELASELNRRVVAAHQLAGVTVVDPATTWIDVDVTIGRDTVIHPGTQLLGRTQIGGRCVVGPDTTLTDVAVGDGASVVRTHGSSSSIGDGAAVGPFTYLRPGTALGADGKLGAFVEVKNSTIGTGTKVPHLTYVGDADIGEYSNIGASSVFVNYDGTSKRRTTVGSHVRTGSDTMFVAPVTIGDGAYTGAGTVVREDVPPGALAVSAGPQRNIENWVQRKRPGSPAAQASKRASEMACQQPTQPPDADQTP

Row | SMILES | inhibition
1 | CN1CCN(CC(=O)Nc2sc3c(c2C#N)CCC(C(C)(C)C)C3)CC1 (stereo unspecified) | 2.19% (inactive)
2 | O=C(N/N=C1/CCS(=O)(=O)c2ccc(F)cc21)c1ccccn1 | -0.55% (inactive)
3 | COc1ccc2ccccc2c1C1CC(=O)N2CN(C)CSC2=C1C#N (stereo unspecified) | 13.8% (active)
4 | Cc1ccc(-n2c(Cc3ccccc3)nnc2SCC(=O)NNC(=O)Cc2ccccc2)cc1 | 2.04% (inactive)
5 | COC(=O)CCCC1=CC2=C(c3ccccc3)C(=O)C(C)(OC(=O)C3CCCC3)C(=O)C2=CN1C1CC1 (stereo unspecified) | 1.9% (inactive)
6 | COC(=O)CNC(=O)C1Nc2ccccc2C2C=CCC12 (stereo unspecified) | 3.22% (inactive)
7 | CCc1nc(SCC(=O)N2CC(=O)Nc3ccccc32)c2c(C)c(C)sc2n1 | 14.6% (active)
8 | O=C1N=c2ccccc2=C1c1sc(NS(=O)(=O)c2ccccc2)nc1O | 13.8% (active)
9 | Cc1cc(C)n(-c2nc(C)nc(N)n2)n1 | -5.19% (inactive)
10 | CC1Oc2cc3c(-c4c(O)cc(O)c5c(O)c6c(cc45)OC(C)C(C)C6=O)c(O)cc(O)c3c(O)c2C(=O)C1C (stereo unspecified) | 16.3% (active) and 8.27% (inactive)
11 | O=C(NCc1ccccc1Cl)c1ccc(-c2ccccc2)cc1 | -4.31% (inactive)
12 | CCCCNC(=O)c1ccc(S(=O)(=O)c2ccc(Cl)cc2)c(NC(C)=O)c1 | 14% (active)
13 | CCC(=O)Nc1cccc(C2=NOC3(C2)C[C@@H](C(N)=O)N(C(=O)C(c2ccccc2)c2ccccc2)C3)c1 (stereo partly specified) | 7.01% (inactive)
14 | CC(C)Oc1ccc(C(=O)Nc2ccc(N3CCCC3)cc2)cc1 | 2.23% (inactive)
15 | O=C/C(=C\Nc1ccccn1)c1nc2cc(Cl)ccc2o1 | -1.58% (inactive)
16 | C/C(=N\NC(=O)NC1CCCCC1)C1CCCCC1 | 5.48% (inactive)
17 | CC(=O)c1ccc(S(=O)(=O)N2CCN(C(=O)/C=C/c3ccc4ccccc4n3)CC2)cc1 | 14.1% (active)
18 | CN(C)CC(C)(C)CN=Cc1c(O)[nH]c2ccccc12 | -4.17% (inactive)
19 | O=C(Nc1ccccc1)c1ccc2snnc2c1 | -0.53% (inactive)
20 | COCCCNc1ncnc2nc[nH]c12 | -2.31% (inactive)
21 | c1cc2nncn2nc1N1CCCC1 | -1.89% (inactive)
22 | CNC(=O)COC(=O)CCC(=O)c1cccs1 | 4.98% (inactive)
23 | CCC(C)(NC(=O)c1ccccn1)C(=O)NC1CCCC1 (stereo unspecified) | -1.49% (inactive)
24 | Cc1c(C)n(C(=O)CSc2ncn[nH]2)c2ccccc12 | 1.07% (inactive)

Row | SMILES | inhibition
25 | Cc1cc(C)c(Nc2cc(S(=O)(=O)O)c(N)c3c2C(=O)c2ccccc2C3=O)c(C)c1 | 17.5% (active)
26 | Oc1cccc(/C=N/NC(=S)Nc2cccnc2)c1O | 5.05% (inactive)
27 | COc1ccc(/C=N/n2c(-c3ccco3)nc3ccccc3c2=O)cc1 | -1.21% (inactive)
28 | O=c1c2c([nH]c3ccccc13)CCCC2 | 1.46% (inactive)
29 | Cc1nc2cccc(C(=O)NCc3ccccc3)c2o1 | -4.24% (inactive)
30 | O=c1c2c([nH]c3ccccc13)CCCCC2 | 5.9% (inactive)
31 | COc1ccc(Nc2ccccc2C(=O)O)cc1 | -1.06% (inactive)
32 | CCS(=O)(=O)Nc1cccc(-c2nc3cccnc3s2)c1 | 14.4% (active)
33 | CCCN1C(=O)c2cc(C(=O)Nc3ccccc3C)ccc2C1Nc1ccccc1C (stereo unspecified) | 12.9% (active)
34 | Cc1ccc(N=C2NC(=O)/C(=C/C=C/c3ccco3)S2)cc1 | 4.9% (inactive)
35 | N/C(=N\N=C\c1ccc(O)cc1O)N[N+](=O)[O-] | 1.33% (inactive)
36 | O=C(CSc1nc2ccccc2n1CCc1ccccc1)c1ccc(O)c(O)c1 | 23.3% (active)
37 | COc1ccccc1N1C(=N)S/C(=C\c2ccc(-c3ccccc3C(=O)O)o2)C1=O | 8.5% (inactive)
38 | Nc1nonc1C(=O)N/N=C/c1ccc(-c2cccc([N+](=O)[O-])c2)o1 | 1.58% (inactive)
39 | CCOc1ccccc1CNc1ccc(O)cc1 | 12.9% (active)
40 | CC(c1ccccc1)N1CC(C(=O)N2CCN(c3ccccc3)CC2)CC1=O (stereo unspecified) | -1.56% (inactive)
41 | O=C1/C(=C/c2cccc(Br)c2)SC(=S)N1/N=C/c1cc([N+](=O)[O-])ccc1O | -5.24% (inactive)
42 | O/C(=C\Sc1nnc(Cc2ccccc2)o1)c1ccc(Br)cc1 | 9.57% (inactive)
43 | Cc1ccccc1CSc1nnc(-c2cnccn2)n1C | 4.71% (inactive)
44 | Cc1ccc(S(=O)(=O)c2cc(O)ccc2O)cc1C | 5.34% (inactive)
45 | Cc1onc(-c2ccccc2Cl)c1C(=O)N1CCN=C1SCc1cccnc1 | 27.2% (active)
46 | CC(C)N1CCc2c(sc(NC(=O)c3nc4ccccc4s3)c2C(N)=O)C1 | 13.7% (active)
47 | Oc1ccc(/C=N/NC(=S)Nc2cccnc2)c(O)c1 | 3.56% (inactive)
48 | COc1ccc(/C=C/C(=O)Nc2nnc(C(C)C)s2)cc1OC | 4.06% (inactive)

Row | SMILES | inhibition
49 | CCN(CC)c1ccc(N=Nc2ncn[nH]2)cc1 | -1.86% (inactive)
50 | Cc1cc(C)n(-c2ccc(C(=O)OCC(=O)Nc3ccc(S(=O)(=O)N4CCOCC4)cc3)cc2)n1 | 12.8% (active)
51 | O=C1S/C(=C\c2ccc(Cl)cc2)C(=O)N1CCn1cnnn1 | -3.11% (inactive)
52 | Cc1ccc(C(OCCN(C)C)c2cccc(C(F)(F)F)c2)cc1 (stereo unspecified) | 2% (inactive)
53 | Nc1nc(CN2CCN(C(c3ccccc3)c3ccccc3)CC2)nc(Nc2ccccc2)n1 | -2.82% (inactive)
54 | COc1cc(C(=O)N2CCCC(c3nc(-c4cccs4)no3)C2)cc(OC)c1OC (stereo unspecified) | 2.49% (inactive)
55 | COc1nccnc1NS(=O)(=O)c1ccc(NC(=S)NC(=O)/C=C/c2ccc(F)cc2)cc1 | 10.5% (inactive)
56 | Cc1ccc(C2=CC(C)(c3ccc(C)cc3)Nc3nc(C(F)(F)F)nn32)cc1 (stereo unspecified) | -1.89% (inactive)
57 | O=C(O)c1cccc(Cn2c(Cl)c(/C=N/NC(=O)c3ccccc3O)sc2=O)c1 | 5.34% (inactive)
58 | Cc1cc(=O)n2[nH]c(=O)c(N=Nc3ccccc3)c2[nH]1 | 4.01% (inactive)
59 | COc1ccc(C/C(C)=N/NC(=S)Nc2ccccc2F)cc1 | -0.55% (inactive)
60 | O=C1C=C(N2CCOCC2)C2(CCCCC2)O1 | -4.46% (inactive)
61 | Cc1nn(-c2cccc(C(F)(F)F)c2)c(Cl)c1/C=N/Nc1cccc(C(=O)O)c1 | -2.39% (inactive)
62 | NC(=O)c1c(NC(NC(=O)c2ccco2)C(=O)c2ccc(Cl)cc2)sc2c1CCCC2 (stereo unspecified) | 2% (inactive)
63 | Cc1ccccc1NC(=O)CN1C(=O)S/C(=C\c2ccc(-c3cccc(C(=O)O)c3C)o2)C1=O | -5.01% (inactive)
64 | COc1ccc(-c2ccc(OC)c([C@H]3[C@H]4C=CC[C@@H](C)[C@@H]4C(=O)N3Cc3ccccc3)c2)cc1C | 1.44% (inactive)
65 | COc1ccc(OCCC(=O)OCc2c(C)noc2C)cc1 | 3.9% (inactive)
66 | CCn1c(=O)c2c(nc3n2CCN3c2ccccc2)n(C)c1=O | -6.14% (inactive)
67 | O=C(CNc1cccc(C(F)(F)F)c1)N/N=C/c1cn(-c2ccccc2)nc1-c1ccccc1 | -4.25% (inactive)
68 | CCN(CC)S(=O)(=O)c1ccc(N2CCOCC2)c(NC(=S)NC(=O)c2ccco2)c1 | 14.6% (active)
69 | CC1CN(/C(=N\S(=O)(=O)c2ccccc2)c2ccccc2)CC(C)O1 (stereo unspecified) | -2.86% (inactive)
70 | CCOc1cc(/C=N/N=C2/NC(=O)C(CC(=O)O)S2)ccc1OCc1ccc(Cl)cc1 (stereo unspecified) | 0.64% (inactive)
71 | Cc1cc(N2CCN(C(=O)c3ccco3)CC2)n2nc(-c3cccc(Cl)c3)cc2n1 | 14.1% (active)
72 | Cc1ccc2nc(C)cc(N/N=C/c3cccnc3)c2c1 | -6% (inactive)

Row | SMILES | inhibition
73 | CCC(OC(=O)CC1Sc2ccccc2NC1=O)C(=O)NCC1CCCO1 (stereo unspecified) | -4.76% (inactive)
74 | Cc1nc(-c2ccccc2Cl)sc1C(=O)/C=C/N(C)C | -0.01% (inactive)
75 | COc1ccc(NC(=O)CCS(=O)(=O)c2ccc3c(c2)CCCN3C(C)=O)cc1 | 0.16% (inactive)
76 | CCOc1ccc(N2C(=O)C(Cl)=C(Nc3ccccc3O)C2=O)cc1 | 7.85% (inactive)
77 | CN1CCN(CCOc2ccc(Cl)c(Cl)c2)CC1 | -3.6% (inactive)
78 | CCOC(=O)C(NC(C)=O)(OCc1ccccc1)C(F)(F)F (stereo unspecified) | 1.91% (inactive)
79 | CCOc1ccccc1/C=N/NC(=O)CNC(=O)c1ccc(S(=O)(=O)N2CCOCC2)cc1 | 0.48% (inactive)
80 | O=c1c(Br)c(N2CCOCC2)cnn1-c1ccccc1 | -4.84% (inactive)
81 | Cc1ccc(O)c(CC(C)C)n1 | 6.41% (inactive)
82 | COc1cccc(N=Nc2c(=O)[nH]n3c(=O)cc(C)[nH]c23)c1 | 13% (active)
83 | CC(=O)N1CC=CC1(C)C(=O)NCc1cc(F)cc(C(F)(F)F)c1 (stereo unspecified) | -2.53% (inactive)
84 | O=C1N=c2ccccc2=C1c1sc(NS(=O)(=O)Cc2ccccc2)nc1O | 5.63% (inactive)
85 | CC(C)Oc1ccc(C2CC(=O)NC3=C2C(=O)CCC3)cc1 (stereo unspecified) | -5.28% (inactive)
86 | COc1cc(/C=C2/C(=N)N3C(c4ccccc4)=CSC3=NC2=O)ccc1OCC(=O)O | 14.6% (active)
87 | c1ccc2oc(-c3[nH]ncc3CN3CCSCC3)cc2c1 | 0.41% (inactive)
88 | CC(C)(C)NCC(O)COc1ccc(Br)cc1 (stereo unspecified) | -5.25% (inactive)
89 | O=C1NN(c2ccccc2)C(=O)/C1=C/c1ccc(Sc2ccc(Cl)cc2)o1 | 4.82% (inactive)
90 | O=c1cc(-c2ccccc2Cl)oc2cccc(O)c12 | 3.22% (inactive)
91 | Cc1ccc(/C=C2\SC(=S)N(Cc3ccccc3)C2=O)o1 | -1.65% (inactive)
92 | Cc1ccccc1CSc1nnc(-c2ccco2)n1Cc1ccco1 | 1.77% (inactive)
93 | NC(=O)c1ccc(/C(N)=N/S(=O)(=O)c2cc(C(F)(F)F)cc(C(F)(F)F)c2)cc1 | 2.05% (inactive)
94 | Cc1cc(C)nc(Sc2ccc(/C=C(\C#N)C(=O)Nc3ccccc3)o2)n1 | -0.9% (inactive)
95 | Cc1ccccc1C(=O)NNC(=S)NC(=O)c1cccnc1 | 4.43% (inactive)
96 | CC1=NN(c2ccccc2)C(=O)/C1=C/c1c(O)n(-c2ccc(F)cc2)[nH]c1=O | 7.97% (inactive)
